The values that follow come from PubChem BioAssay (NCI).

Common to all, as to experiment: NCI-60 one-dose screen, 48 h (100 = growth as untreated, 0 = no growth, -100 = all killed)
One assay deals with HCT-15 colon. To be noted: 10 µM unless noted.
A further assay has as its system HT29 colon. As to conditions: 10 µM unless noted.
In the next assay the test system is SNB-75 CNS. As to conditions: 10 µM unless noted.
The subject of a further assay is SNB-19 CNS. To be noted: 10 µM unless noted.
The subject of a further assay is U251 CNS. As to conditions: 10 µM unless noted.
The subject of the next assay is SK-MEL-5 melanoma. To be noted: 10 µM unless noted.
The subject of another assay is UACC-62 melanoma. As to conditions: 10 µM unless noted.
The test system of the next assay is SK-MEL-28 melanoma. To be noted: 10 µM unless noted.
The next assay concerns SK-MEL-2 melanoma. To be noted: 10 µM unless noted.
The subject of a further assay is EKVX NSCLC. As to conditions: 10 µM unless noted.
In the next assay the test system is SN12C renal. As to conditions: 10 µM unless noted.
The test system of another assay is UO-31 renal. As to conditions: 10 µM unless noted.
The subject of another assay is TK-10 renal. As to conditions: 10 µM unless noted.
Another assay has as its system ACHN renal. To be noted: 10 µM unless noted.
Another assay deals with CAKI-1 renal. As to conditions: 10 µM unless noted.
The subject of another assay is A498 renal. To be noted: 10 µM unless noted.
For a further assay, the system named is CCRF-CEM leukemia. To be noted: 10 µM unless noted.
The next assay relates to MOLT-4 leukemia. As to conditions: 10 µM unless noted.
The next assay has as its system PC-3 prostate. As to conditions: 10 µM unless noted.
A further assay relates to LOX IMVI melanoma. To be noted: 10 µM.

The panel holds about 83,000 compounds, 20% with a hit somewhere; the sample as a whole holds those more often.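 Each cell line was grown in a 96-well plate and treated with one concentration of compound for 48 hours. Values below 10 were considered active.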 Values without a mark were called inactive. The source made the active and inactive calls.

For `Cc1ccc(S(=O)(=O)Oc2ccc3sc4c(CO)ccc(NCCN(C)C)c4c(=O)c3c2)cc1`, the growth with HCT-15 colon was -93.8% [100 µM] (active); with HT29 colon it was -84.3% [100 µM] (active); in the assay on SNB-75 CNS, -92.1% [100 µM] (active); with SNB-19 CNS, -83.7% [100 µM] (active); in the assay on U251 CNS it was -74.7% [100 µM] (active); in the assay with SK-MEL-5 melanoma, -94.3% [100 µM] (active). For the same compound, the growth is -95.5% [100 µM] (active) with UACC-62 melanoma; -85.1% [100 µM] (active) in the assay with SK-MEL-28 melanoma; -86.6% [100 µM] (active) in the assay with SK-MEL-2 melanoma; -66.7% [100 µM] (active) in the assay on EKVX NSCLC; -94.1% [100 µM] (active) in the assay on SN12C renal; -95.6% [100 µM] (active) with UO-31 renal. The growth in the assay on TK-10 renal is -91.1% [100 µM] (active); with ACHN renal it was -92.7% [100 µM] (active); in the assay on CAKI-1 renal, -91% [100 µM] (active); in the assay on A498 renal it was -71.6% [100 µM] (active); in the assay on CCRF-CEM leukemia, -27.9% [100 µM] (active); with MOLT-4 leukemia it was -34.6% [100 µM] (active).
In the case of `OCc1cccnc1`, the growth in the assay on HCT-15 colon is 92.4%; in the assay with HT29 colon, 107%; with SNB-75 CNS, 102%; in the assay with SNB-19 CNS, 96.8%; with PC-3 prostate it was 94.7%; in the assay on SK-MEL-5 melanoma, 116%. Further, the growth in the assay with UACC-62 melanoma is 103%; with LOX IMVI melanoma, 104%; in the assay with SK-MEL-28 melanoma it was 111%; in the assay with SK-MEL-2 melanoma, 94%; in the assay with EKVX NSCLC it was 107%; with SN12C renal, 99.2%. The growth is 81.7% with UO-31 renal; 102% in the assay on TK-10 renal; 102% in the assay with ACHN renal; 35.5% in the assay on CAKI-1 renal; 78.4% in the assay on A498 renal; 92.1% in the assay with CCRF-CEM leukemia. In addition, the growth in the assay with MOLT-4 leukemia was 109%.
For `CC(CC(CCC(=O)O)(c1ccccc1)c1ccccc1)N(C)C` (stereo not drawn), the growth with HCT-15 colon was 95.6%; in the assay on HT29 colon, 105%; in the assay on SNB-75 CNS it was 99.6%; with SNB-19 CNS, 110%; with U251 CNS it was 92.3%; in the assay on SK-MEL-5 melanoma, 95.5%. Moreover, the growth in the assay on UACC-62 melanoma is 103%; with LOX IMVI melanoma, 98.8%; in the assay on SK-MEL-28 melanoma, 104%; with SK-MEL-2 melanoma, 104%; in the assay with SN12C renal, 99.2%; in the assay with UO-31 renal, 91.4%. Further, the growth was 98.2% in the assay on TK-10 renal; 106% in the assay on ACHN renal; 95% in the assay on CAKI-1 renal; 95% with A498 renal; 98.9% with CCRF-CEM leukemia; 107% in the assay on MOLT-4 leukemia.
In the case of `COC(CCCl)c1ccc(Cl)cc1` (stereo not drawn), the growth with HCT-15 colon is 98.3%; in the assay on HT29 colon it was 93.6%; with SNB-75 CNS, 84.4%; with SNB-19 CNS, 110%; with U251 CNS, 93.3%; in the assay on SK-MEL-5 melanoma it was 101%. Besides, the growth in the assay on UACC-62 melanoma is 107%; in the assay with LOX IMVI melanoma, 101%; in the assay with SK-MEL-28 melanoma, 106%; in the assay with SK-MEL-2 melanoma, 83.5%; in the assay on SN12C renal, 106%; in the assay on UO-31 renal, 84.5%. Besides, the growth in the assay on TK-10 renal is 86.3%; with ACHN renal it was 88.9%; in the assay on CAKI-1 renal, 101%; with A498 renal it was 109%; in the assay with MOLT-4 leukemia, 95%.
Regarding `CN(C)Cc1ccccn1`, the growth is 105% in the assay on HCT-15 colon; 97.4% in the assay with HT29 colon; 95.7% in the assay on SNB-75 CNS; 103% with SNB-19 CNS; 99.4% in the assay on U251 CNS; 101% with SK-MEL-5 melanoma. Besides, the growth is 97.8% with UACC-62 melanoma; 96.3% in the assay with LOX IMVI melanoma; 102% with SK-MEL-28 melanoma; 107% in the assay on SK-MEL-2 melanoma; 99.5% in the assay on EKVX NSCLC; 87.8% in the assay on UO-31 renal. The growth with ACHN renal is 102%; with CAKI-1 renal, 96.8%; in the assay with MOLT-4 leukemia it was 107%.
Consider `Cc1ccc(Cc2ccc(C)cc2)cc1`, for which the growth with HCT-15 colon is 101%; in the assay on HT29 colon it was 105%; with SNB-75 CNS, 101%; with SNB-19 CNS, 109%; in the assay with PC-3 prostate, 100%; in the assay on SK-MEL-5 melanoma it was 101%. Further, the growth with UACC-62 melanoma was 104%; in the assay with LOX IMVI melanoma, 99.4%; in the assay on SK-MEL-28 melanoma, 107%; in the assay on SK-MEL-2 melanoma it was 99.6%; in the assay with EKVX NSCLC, 94.9%; in the assay with SN12C renal, 110%. Also, the growth in the assay on UO-31 renal was 81.1%; in the assay on TK-10 renal, 107%; in the assay on ACHN renal, 99.9%; in the assay on CAKI-1 renal, 99.8%; in the assay with A498 renal, 93.2%; in the assay on MOLT-4 leukemia it was 97.2%.
On to `OC(CCN1CCCCC1)(c1ccccc1)c1ccccc1`, for which the growth in the assay on HCT-15 colon is 104%; in the assay with HT29 colon it was 96.1%; in the assay on SNB-75 CNS, 85.8%; in the assay with SNB-19 CNS, 110%; in the assay with U251 CNS, 100%; in the assay on SK-MEL-5 melanoma, 97.4%. Besides, the growth is 106% with UACC-62 melanoma; 97.2% in the assay with LOX IMVI melanoma; 112% in the assay on SK-MEL-28 melanoma; 110% in the assay on SK-MEL-2 melanoma; 98.9% in the assay with EKVX NSCLC; 108% with SN12C renal. Besides, the growth with UO-31 renal is 75.4%; in the assay on TK-10 renal, 113%; in the assay with CAKI-1 renal it was 92.6%; in the assay with A498 renal, 100%; in the assay on CCRF-CEM leukemia, 103%; in the assay with MOLT-4 leukemia it was 102%.
With `Nc1ccccc1SC1CC(=O)N(c2ccc(Cl)c(Cl)c2)C1=O` (stereo not drawn), the growth in the assay with HCT-15 colon was 118%; in the assay with HT29 colon, 96.2%; in the assay on SNB-75 CNS it was 79.9%; with SNB-19 CNS, 96.6%; in the assay on U251 CNS, 103%; with SK-MEL-5 melanoma, 104%. Moreover, the growth in the assay with UACC-62 melanoma is 87.6%; in the assay with LOX IMVI melanoma it was 98.5%; in the assay on SK-MEL-28 melanoma, 108%; in the assay on SK-MEL-2 melanoma it was 12.9%; with EKVX NSCLC, 86.4%; with SN12C renal it was 115%. Besides, the growth with UO-31 renal was 72.6%; in the assay on TK-10 renal it was 137%; in the assay on ACHN renal, 108%; in the assay with A498 renal it was 84.8%; in the assay with MOLT-4 leukemia it was 109%.
On to `C=CCOc1ccc(Cl)cc1Cl`, for which the growth with HCT-15 colon is 104%; with HT29 colon, 112%; with SNB-75 CNS, 90.3%; with SNB-19 CNS it was 114%; in the assay with U251 CNS, 106%; with SK-MEL-5 melanoma, 108%. The growth with UACC-62 melanoma is 92.7%; in the assay with LOX IMVI melanoma, 99.6%; in the assay with SK-MEL-28 melanoma, 115%; in the assay on SK-MEL-2 melanoma, 119%; in the assay on EKVX NSCLC, 103%; in the assay with SN12C renal, 105%. For the same compound, the growth in the assay with UO-31 renal was 93.5%; with TK-10 renal, 113%; in the assay on ACHN renal, 102%; in the assay on CAKI-1 renal it was 98%; in the assay with A498 renal it was 107%; in the assay on MOLT-4 leukemia it was 52%.
